From PubChem BioAssay AID504444 (National Center for Advancing Translational Sciences (NCATS), 2011)
The campaign covered roughly 360,000 compounds. About 7,500 (2.1%) were called active. Roughly 20% stayed inconclusive and do not appear here. Calls come from the whole dose curve; as a rule, active = well fitted inhibition curve with a large enough effect; inconclusive = small, poorly fitted or top-dose-only effect, or effect the other way; inactive = flat fitted curve, though single readings scatter. This excerpt belongs to a sample that is enriched for actives.

Test: Nrf2 qHTS screen for inhibitors; note: nearly all actives have a fitted effect of over 60% in size
Conditions: A549 ARE-Fluc reporter, luciferase luminescence, 18-24 h; series mostly up to 46 µM; activity change, negative = inhibition: at the top concentration
Summary of the method: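 Concentration-response testing used A549 ARE_Fluc cells at 5000 cells/well. Following an 18-24 h compound incubation, viability was read by fluorescence (Ex 405/Em 525) and luciferase output by luminescence.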
% is set by controls: 0 for no effect and ±100 for the full control effect; potency is the fitted concentration of half-maximal effect.

Activity change, negative = inhibition, inactive:
NS(=O)(=O)c1ccc(NC(=O)CSc2nnc3c(n2)[nH]c2ccccc23)cc1 20.7%, CCOc1ccc(S(=O)(=O)c2cn(Cc3ccc(OC)cc3)c3ccc(F)cc3c2=O)cc1 -7.26%, COc1ccc(-c2cn3nc(N4CCC(C(=O)Nc5cccc(C)c5C)CC4)sc3n2)cc1 8.32%, COC(=O)[C@]1(Cc2ccccc2)N[C@H](CN(C)S(=O)(=O)c2ccc(OC(F)(F)F)cc2)[C@@H]2C(=O)N(Cc3ccccc3)C(=O)[C@@H]21 1.61%, CCCCNC(=O)c1ccc2c(c1)NC(=O)C(C(C)C)N2 (stereo not given) -6.85%, COc1ccc(CCNC(=O)c2ccc(NC(=O)CC3SC(N4CCCCC4)=NC3=O)cc2)cc1OC (stereo not given) -4.44%, O=C(Nc1cc(S(=O)(=O)Nc2ccc(Cl)cc2)ccc1O)c1ccc(F)cc1F -0.0591%, O=C(c1ccccc1F)N1CCC(c2nc3c(nnn3Cc3cccc(F)c3)c(=O)[nH]2)CC1 -16.8%, O=C(CN1C(=O)NC2(CCCCCC2)C1=O)NCc1ccc(F)cc1 -6.21%, Cc1cccc(C(=O)OCC(=O)Nc2sc3c(c2C#N)CCC3)c1 1.47%, O=C(CSc1ncnc2scc(-c3ccccc3)c12)NCc1ccc2c(c1)OCO2 -28.7%, NS(=O)(=O)c1ccc(NC(=O)COC(=O)c2c3c(nc4ccccc24)/C(=C\c2ccc4c(c2)OCO4)CCC3)cc1 -21.8%, CC1CCCCC1NCC(=O)Nc1ccccc1C(=O)Nc1ccccc1 (stereo not given) -0.522%, COc1ccc(CC2c3cc(OC)c(OC)cc3CC[N+]2(C)CCC(=O)OCCCCCOC(=O)CC[N+]2(C)CCc3cc(OC)c(OC)cc3C2Cc2ccc(OC)c(OC)c2)cc1OC (stereo not given) 3.93%, Cc1cccc(NC(=O)Cn2cc(S(=O)(=O)Cc3ccccc3Cl)c3ccccc32)c1 -4.12%, Oc1ccc(Cl)cc1C1C=C(c2ccc3c(c2)OCO3)NC(c2c(F)cccc2Cl)N1 (stereo not given) 12.9%, O=C(NNC(=O)c1ccc(-c2ccccc2)cc1)Nc1ccccc1 26.6%, Cc1cc(C(=O)N/N=C/c2cc([N+](=O)[O-])cc(C)c2O)n[nH]1 -24.2%, O=C(Nc1cccc(Cl)c1N1CCOCC1)c1cccnc1 -6.75%, CCN(CC)C(=O)[C@H]1CC(CC(=O)NCc2ccco2)C(=O)N2CCc3c([nH]c4ccccc34)[C@]12C (stereo not given in full) -4.63%, CC(C)OC(=O)c1ccc(NCc2cc(O)ccc2O)cc1Cl 16.7%, COc1ccccc1-c1sc2ccccc2c1-c1ccc(Br)nc1 4.2%, O=C(Nc1ccc(S(=O)(=O)N2CCC(c3nc4ccccc4s3)CC2)cc1)c1ccccc1F 15.9%, CN(C)c1ccc(C(=O)NCC(=O)OC(C(=O)Nc2cc(C(F)(F)F)ccc2Cl)c2ccccc2)cc1 (stereo not given) 6.05%, CCOc1ccccc1NC(=O)Cn1nnc(C(=O)Nc2ccc(C)c(C)c2)c1N 5.62%, O=C(CN1C(=O)NC2(CCCCCC2)C1=O)Nc1ccc([N+](=O)[O-])cc1 -1.58%, Cc1ccccc1-c1ccc(Nc2ccc(C(=O)N3CCOCC3)cc2)nn1 6.18%, O=C(CN1CCN(C2CCS(=O)(=O)C2)CC1)N1N=C(c2ccc(Cl)cc2)CC1c1ccco1 (stereo not given) -19.2%, COc1ccc(CN2C(=O)C(NC(=O)c3cccc(C)c3)(C(F)(F)F)N=C2c2ccccc2)cc1 (stereo not given) -6.01%, O=C(c1ccc(Cl)c(Cl)c1)N1CCCC1 5.79%, COc1ccc2ncc3c(-c4ccc(C)c(C)c4)nn(CC(=O)NC4CCCC4)c3c2c1 -4.68%, C=CCC[C@@H](Cc1ccc(F)cc1)C(=O)OC[C@@H](C)NC(=O)[C@H](CC=C)CC(=O)N(CCO)Cc1ccccc1 -20.4%, O=C(c1ccc2c(c1)N(Cc1ccccc1)C(=O)c1ccccc1S2(=O)=O)N1CCCC1 -12.5%, COc1cc(C(=O)OCC(=O)NC23CC4CC(CC(C4)C2)C3)cc(OC)c1OC -7.69%, COc1ccc(CCNc2nc(-c3ccc(F)cc3)cc(C(F)(F)F)n2)cc1OC 8.32% [at 9.27 µM], S=C(Nc1cccc(Cl)c1)Nc1ccc2c(c1)OCCO2 2.75%, COc1cc2nc(SCc3ccc(F)cc3)n3nc(CCn4c(C)nc5ccccc54)nc3c2cc1OC 5.71%, COC(=O)c1c(NC(=O)C2CC(C)=C(C)CC2C(=O)O)sc2c1CCCCC2 (stereo not given) -3.38%, CCCCCCC1(C)NC(c2ccc3c(c2)OCO3)=CC(c2ccccc2O)N1 (stereo not given) 2.14%, CCNS(=O)(=O)c1ccc(CCC(=O)N2CCN(c3ccc(OC)cc3)CC2)cc1 0.623%, COc1ccc(CNC(=O)c2cc3c(s2)-c2ccccc2OC3)cc1 8.62%, O=C(Cn1cc(SCc2cccc(Cl)c2)c2ccccc21)N1CCCCC1 -21.2%, Cc1ccccc1C(=O)N(Cc1ccc(N(C)C)cc1)CC1CCCO1 (stereo not given) -10.2%, CC1(C)Cc2c(cnn2-c2cccc(F)c2)C(NC(=O)c2cc[n+]([O-])cc2)C1 (stereo not given) -0.279%, CC(=O)Nc1ccc(NC(=O)C2CCCN(S(=O)(=O)c3ccc4c(c3)CCCC(=O)N4)C2)cc1 (stereo not given) 29.4%, Cc1ccc(S(=O)(=O)c2nc(-c3cccs3)oc2NCc2cccnc2)cc1 1.51%, COc1ccc(N2CCN(C(=O)CCSCc3ccccc3F)CC2)cc1 -0.889%, COC(=O)Cc1ccc(Oc2ncc(C(F)(F)F)cc2Cl)cc1 -1.72%, C[C@H](O)[C@@H]1C(=O)N2CCc3ccc(N4CCOCC4)cc3[C@@H]2C[C@@H]1N(C)C(=O)C(C)(C)C -3.59%, O=C(c1c(F)cccc1Cl)N1CCN(c2ccccn2)CC1 28.8%, COc1cccc(CNC(=O)CCC(=O)N2CC3CCCN3c3ccccc32)c1 (stereo not given) -3.25%, COc1ccc(C(=O)OCC(=O)c2cc(C)n(CC3CCCO3)c2C)cc1[N+](=O)[O-] (stereo not given) -11.4%, COc1ccc(N2CCN(C(=O)C3CCCN(C(=O)c4cc5sccc5n4C)C3)CC2)cc1 (stereo not given) -16.8%, COc1ccc2[nH]c3c(c2c1)CCN1C(=O)C(CC(=O)NCCCN(C)C)C[C@H](C(=O)N2CCOCC2)[C@@]31CCC1CCCC1 (stereo not given in full) 13.5%, CCOC(=O)Cc1csc(SCC(=O)Nc2ccc(C)cc2F)n1 2.45%, COc1ccc(CC(=O)Nc2ccc3c(c2)CCC3)cc1S(=O)(=O)N1CCOCC1 -17%, CC(C)Cn1c(-c2ccc(S(=O)(=O)N3CCOCC3)cc2)csc1=Nc1cc(Cl)ccc1Cl -3.88%, Cc1ccc(CNC(=O)c2c(-c3ccccc3)noc2C)cc1 -5.27%, Cc1nc(N2CCC(C)CC2)c2c(C)c(C(=O)Nc3cc(F)ccc3C)sc2n1 -18.6%, Cc1cccc2nc(-c3ccc(Cl)s3)c(Nc3ccc4c(c3)OCCO4)n12 -12.5%, CC1(C)CCc2cc(S(=O)(=O)N3CCN(c4nc(-c5cccs5)nc5ccccc45)CC3)ccc2O1 4.31%, Cc1cc2n(n1)C(c1cc(C(C)(C)C)c(O)cc1O)Nc1ccccc1-2 (stereo not given) 9.52%, COc1ccc(CCNC(=O)c2ccc(-n3c(C)cc4c3CCCC4)cc2)cc1OC 6.59%, Cc1ccc(S(=O)(=O)N2CCCC(C(=O)N3CCN(C)CC3)C2)cc1 (stereo not given) -14.6%, O=C(NCc1ccc2c(c1)OCO2)c1cc([N+](=O)[O-])ccc1N1CCOCC1 6.57%, CCN(C(=O)c1ccc(Br)cc1)c1ccccc1 -12.2%, Cc1oc(C)c2c(=O)cc(-c3ccc4c(c3)OCO4)cc(OC(=O)c3ccc(Cl)cc3)c12 11.9%, CC1CCCCN1CC(=O)N1CCCc2c1c(=O)oc1ccc(OCc3ccccc3)cc21 (stereo not given) -15.1%, COc1ccc(C(=O)COC(=O)c2ccc([N+](=O)[O-])s2)cc1OC 10.6%, O=C(Nc1ccc(S(=O)(=O)Nc2nccs2)cc1)c1cccc(S(=O)(=O)N2CCOCC2)c1 15.2%, CCC(=O)N1CCc2cc(S(=O)(=O)NC(C(=O)Nc3ccc(C(C)=O)cc3)C(C)C)ccc21 (stereo not given) 13.1%, O=C1CC(c2ccccc2)CC2=C1C(c1ccco1)n1nc(C(F)(F)F)nc1N2 (stereo not given) -5.13%, COc1ccc(C(F)(F)F)cc1NC(=O)c1sc2nc(-c3cccs3)ccc2c1N 1.83%, O=C(Nc1cccc(NC(=O)c2cccc(F)c2)c1)c1ccccc1 -21.7%, COc1ccc(CN2C(CC(=O)Nc3cccnc3)c3ccc(C(F)(F)F)cc3S2(=O)=O)cc1 (stereo not given) -7.15%, Cc1ccc(SCC(=O)Nc2ccc3oc(-c4ccccc4F)nc3c2)cc1 4.37%, CC1Sc2ccc(S(=O)(=O)CCC(=O)NCc3ccccc3Cl)cc2NC1=O (stereo not given) -8.63%, CC(C)(C)C(=O)Nc1cccc(-c2ccc[nH]2)n1 12.1%, CC(=O)OCC(COC(C)=O)OC(C)=O 6.37%, Cc1cccc(-n2nc3c(c2NC(=O)c2ccc(Br)o2)CSC3)c1C -10.6%, CC(C)Oc1ccc(CCC(=O)NNC(=S)NCc2ccccc2)cc1 -0.796%

Potency, active:
CCCN(CC(=O)Nc1ccccc1C)C(=O)c1ccc2[nH]c3c(c2c1)CC(C)CC3 (stereo not given) 20.6 µM, CNC(=O)c1sc(Nc2ccc(OCc3ccccc3)cc2)nc1C 20.6 µM, COC(=O)c1c(NC(=O)CCCC(=O)O)sc2c1CCCCC2 5.17 µM, CCCn1nnnc1NC(=O)COc1ccc(Cl)cc1C 13 µM, CCC1(C)Cc2c(sc3[nH]c(=S)n(Cc4ccccc4)c(=O)c23)CO1 (stereo not given) 16.4 µM, CN(C)CCNC(=O)c1ccc(Cl)c2cc3ccccc3nc12 18.4 µM, CC(=O)Nc1nc2ccccc2n1Cc1ccc(C)cc1 18.4 µM, CC(=O)N1c2ccc(S(=O)(=O)N3CCCC(C(=O)NCc4ccc(Cl)cc4)C3)cc2CC1C (stereo not given) 8.2 µM, Cc1ccc(NC(=O)c2cccc(S(=O)(=O)N3CCCc4ccccc43)c2)nc1 10.3 µM, Cc1ccc(-c2nn(C(C)(C)C)c3ncnc(N)c23)cc1 18.4 µM, Cc1ccc2ccc3c(c2n1)NS(=O)(=O)c1ccccc1-3 20.6 µM, Cc1nc(N2CCN(c3ccccn3)CC2)c2c(C)c(C(=O)Nc3ccc(F)c(Cl)c3)sc2n1 16.4 µM, CCN(CC)S(=O)(=O)c1cccc(NC(=O)c2ccc(S(=O)(=O)N3CCCC3)cc2)c1 23.1 µM, O=C(Cc1ccc(-n2c(=O)[nH]c3ccccc3c2=O)cc1)N1CCN(c2cccc(Cl)c2)CC1 16.4 µM, CCc1ccc(CN(C)C(=O)CCc2nnc(-c3ccc(-c4ccccc4)cc3)o2)nc1 18.4 µM, Cn1c(=O)n(C)c2cc(S(=O)(=O)Nc3ccc(F)cc3)ccc21 9.2 µM, CC[N+]1(CC)CC2=Cc3ccccc3CC2C1 (stereo not given) 23.1 µM, CCc1cccc2c3c([nH]c12)C(CC)(CC(=O)O)OCC3 (stereo not given) 10.3 µM, COc1ccc(CCNc2cc(N3CCN(C(=O)c4ccccc4OC)CC3)ccc2[N+](=O)[O-])cc1OC 5.8 µM
